Screens as filed in PubChem.
HCMV inh: blocks human cytomegalovirus replication | 4.5% of 410,000 active | AID 1259415 | HFF cells, HCMV-luciferase reporter, 72 h; active compounds read low | activity change, negative = inhibition, % at 57.5 µM; in the data active means activity change below about -60%; inconclusive means no clear call, values can overlap the other calls; inactive means above about -39%
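Two-dose cell screen: HFF monolayers treated with compounds and infected with luciferase-expressing HCMV at 1 PFU/cell, 72 h at 37C, then lysed for luciferase measurement.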
LASV entry inh: blocks Lassa virus binding to or entry into cells; Potency, µM (top dose mostly 37.9 µM), actives largely listed as inhibitors; AID 540256; Lassa virus pseudotype entry inhibition, cell reporter; 1.2% of 300,000 active; calls by dose curve; tested in HEK293 cells; further: nearly all actives have a fitted effect of over 50% in size
HCV inhibitor: inhibitors of hepatitis C virus infection; Huh7.5.1 HCVcc-Cre infection, luciferase reporter, 44 h; Potency, µM (doses to about 41.8 µM), hits mostly inhibitors; 3.4% of 340,000 active; active means well fitted inhibition curve with a large enough effect; inconclusive means small, poorly fitted or top-dose-only effect, or another doubt; inactive means no such curve, though single readings can be large or run the other way
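Whole-lifecycle infectious HCVcc-Cre system; cells 1,000/well, compound then virus (~0.5 moi) added 4 h after plating, 44 h culture. Luciferase read 15 sec following 15 min substrate incubation, room temp.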
MARV entry inh: inhibitors of Marburg virus binding or cell entry; Marburg virus pseudotyped entry inhibition, cell reporter; Potency, µM (top dose mostly 37.8 µM), most hits filed as inhibitors; 1.8% of 300,000 active; calls by dose curve; tested in HEK293 cells
FMDV antiviral: antivirals against foot and mouth disease virus; FMDV antiviral cell-based qHTS; Potency, µM (titrated, usually from 57.9 µM), hits mostly inhibitors; 1.2% of 410,000 active; AID 1159524; calls by dose curve; tested in HEK293T cells; further: read-out not given here; nearly all actives have a fitted effect of over 45% in size
Numbers stand for hits. Only some compounds are listed: those with a hit (about 7.9% of all), similar ones and a draw of the others.

COC[C@@H]1OC(=O)c2coc3c2[C@]1(C)C1=C(C3=O)[C@H]2CCC(=O)[C@]2(C)C[C@@H]1OC(C)=O was read as MARV entry inh inactive.
`CCOc1ccc2nc(N3CCCC(C(=O)Nc4ccc(OC)cc4)C3)sc2c1` (stereo unspecified) gave HCMV inh inactive, MARV entry inh inconclusive and FMDV antiviral inactive.
Screening CCOC(=O)c1ccccc1NC(=O)c1cn(CC(C)C)c(=O)c2cc(OC)c(OC)cc12 returned HCMV inh inactive, LASV entry inh inactive, MARV entry inh inactive and FMDV antiviral inactive.
COc1ccc([C@H]2C[C@H](c3ccc(C)cc3)Nc3nc(N)nn32)cc1 was read as MARV entry inh inactive.
Screening CCn1ncc([C@@H]2C[C@H]3CN(Cc4ccccc4C)C(=O)[C@]34CCCN24)c1C returned HCMV inh inactive, HCV inhibitor inactive and FMDV antiviral inactive.
Screening COC(=O)c1sc(-c2ccccc2)cc1NC(C)=O returned HCMV inh inactive, LASV entry inh inactive, HCV inhibitor 8.9µM, MARV entry inh inconclusive and FMDV antiviral inactive.
`N/C(=N\OC(=O)Cc1ccccc1[N+](=O)[O-])c1ccncc1` gave HCMV inh -61, LASV entry inh inactive, HCV inhibitor inactive, MARV entry inh inconclusive and FMDV antiviral inactive.
For Cc1c(C(=O)NCCc2ccncc2)cnn1-c1nccc(-c2ccccc2C(F)(F)F)n1 the results were FMDV antiviral inactive.
For O=C(O)c1cccc(N/N=C/c2cccs2)c1 the results were HCMV inh inactive, LASV entry inh 5.8µM, HCV inhibitor inactive, MARV entry inh 1.5µM and FMDV antiviral 2.2µM.
Cc1ccc(NC(=O)Cn2cnc3sc(C(=O)O)c(C)c3c2=O)cc1Cl was read as HCMV inh inactive, LASV entry inh inconclusive and FMDV antiviral inactive.
Screening COc1ccc(C=CC(=O)c2ccc(OC)c(OC)c2O)cc1OC returned HCMV inh inactive, LASV entry inh inconclusive, HCV inhibitor inactive, MARV entry inh inconclusive and FMDV antiviral inconclusive.
CN(C)CCNC(=O)c1cccc2[nH]c(-c3ccncc3)nc12 was read as HCMV inh -100, LASV entry inh inconclusive, HCV inhibitor inconclusive, MARV entry inh inconclusive and FMDV antiviral inactive.
For O=C(CSc1nnc(Nc2ccccc2F)s1)Nc1cccc(S(=O)(=O)N2CCCCC2)c1 the results were HCMV inh inactive, LASV entry inh inconclusive, HCV inhibitor 12.6µM, MARV entry inh inconclusive and FMDV antiviral inconclusive.
`O=c1oc2c(CN3CCOCC3)c(O)ccc2cc1-c1ccc(Cl)cc1` gave HCMV inh inconclusive, LASV entry inh inactive and FMDV antiviral inactive.
Screening CCOC(=O)c1cc(-c2ccccc2)n(CC(=O)NCc2ccccc2OC)c1C returned HCMV inh -60.6, LASV entry inh 7.08µM and FMDV antiviral inactive.
`CCOC(=O)c1cc(-c2ccc3c(c2)OCCO3)n[nH]1` gave HCMV inh inactive, LASV entry inh inconclusive, HCV inhibitor inactive, MARV entry inh 5.6µM and FMDV antiviral inactive.
CCCN1CCN(CCCNC(=O)c2cc3c(s2)-c2ccccc2OC3)CC1 was read as HCMV inh inactive, HCV inhibitor 10µM, MARV entry inh inconclusive and FMDV antiviral inactive.
For CC(C)C1N(S(=O)(=O)c2ccccc2)CCN1S(=O)(=O)c1ccccc1 the results were HCMV inh -107, LASV entry inh inactive, HCV inhibitor inactive, MARV entry inh inactive and FMDV antiviral inactive.
Screening COc1cc(-c2noc(-c3ccccc3C(=O)NCc3ccco3)n2)cc(OC)c1OC returned HCMV inh inactive, LASV entry inh inconclusive, HCV inhibitor 11µM, MARV entry inh inconclusive and FMDV antiviral inconclusive.
Screening N=c1c2c(-c3ccccc3)c(-c3ccccc3)oc2ncn1CCCN1CCOCC1 returned HCMV inh inactive, LASV entry inh inconclusive, HCV inhibitor inconclusive, MARV entry inh 8.2µM and FMDV antiviral inconclusive.
`Cc1nnc(N2CCN(C(=O)NC(C)C)CC2)c2nn(-c3ccccc3)c(C)c12` gave HCMV inh inactive, LASV entry inh inactive and FMDV antiviral inactive.
O=C(/C=C/c1cccc([N+](=O)[O-])c1)Nc1ccccc1N1CCOCC1 was read as HCMV inh -60.5, LASV entry inh inactive, HCV inhibitor inactive, MARV entry inh inactive and FMDV antiviral inconclusive.
For COc1ccc(C2C(Oc3ccccc3)C(=O)N2c2ccc(C)c(C)c2)cc1OC (stereo unspecified) the results were HCMV inh inactive, LASV entry inh inconclusive, HCV inhibitor 11µM, MARV entry inh inconclusive and FMDV antiviral inactive.
Screening OC(c1ccco1)c1nc(-c2ccc(F)c(Cl)c2)cs1 (stereo unspecified) returned HCMV inh -64.7 and FMDV antiviral inactive.
`Cc1cc(F)ccc1NC(=O)CCS(=O)(=O)c1ccc2c(c1)NC(=O)CO2` gave HCMV inh inactive, LASV entry inh inactive and FMDV antiviral inconclusive.
`CCC(CC)C(=O)Nc1cccc(C(=O)Nc2ccc(S(=O)(=O)Nc3ccc(C)cc3)cc2)c1` gave HCMV inh -97.4, LASV entry inh inconclusive, HCV inhibitor 15.8µM, MARV entry inh inconclusive and FMDV antiviral inconclusive.
`COc1ccccc1/C=C/C(=O)N1CCOCC1` gave HCMV inh -72, LASV entry inh inconclusive, HCV inhibitor inactive, MARV entry inh inactive and FMDV antiviral inactive.
COc1ccc(NC(=O)Cc2ccccc2)cn1 was read as HCMV inh inactive, LASV entry inh inconclusive, HCV inhibitor inactive, MARV entry inh inactive and FMDV antiviral inactive.
`CCOC(=O)c1ccc(NC(=O)c2nc[nH]c2C(=O)N2CCc3ccccc3C2)cc1` gave HCMV inh inactive, HCV inhibitor inactive and FMDV antiviral inactive.
For CCOc1ccc(CNc2ccc(N3CCN(Cc4ccccc4)CC3)cc2)cc1 the results were HCMV inh inactive, LASV entry inh inconclusive, HCV inhibitor 10µM, MARV entry inh inactive and FMDV antiviral inactive.
Screening Cc1cc(C)c(S(=O)(=O)NCCc2sc(-c3cccnc3)nc2C)c(C)c1 returned HCMV inh inactive, LASV entry inh inactive and FMDV antiviral inactive.
`CC(C)Cc1nn2c(=O)cc(COC(=O)c3cccc(NS(C)(=O)=O)c3)nc2s1` gave HCMV inh inactive, LASV entry inh inactive and FMDV antiviral inactive.
CC(=O)N1CCN2C(=O)C1CCCC(=O)c1cc(C3CCCCC3)ccc12 (stereo unspecified) was read as HCMV inh inactive, LASV entry inh inactive, HCV inhibitor inactive, MARV entry inh inactive and FMDV antiviral inactive.
CCOC(=O)c1ccc(NC(=O)NCc2ccccc2OC)cc1 was read as HCMV inh inactive, HCV inhibitor 11.2µM, MARV entry inh inactive and FMDV antiviral inactive.
Screening CC(C)C[C@H](CN)CC(=O)O returned FMDV antiviral inactive.
